Sampled rows, rich in hits. Any-hit rate of the full collection: about 2.9%.
Mcl1 Bid PPI = Mcl-1/Bid interaction inhibition; inhibition, % at 21.7 µM; Q07820; TR-FRET Mcl-1/Bid-Dy647 peptide binding, 1536-well; 0.97% of 220,000 active;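 active means compounds that cut the binding signal by more than half at the single screening dose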;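 further: His-tagged Mcl-1 with europium anti-His antibody binding Bid BH3 peptide; 0% = Mcl-1 plus peptide wells and 100% = peptide-only wells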
Target sequence (Q07820 whole entry, looked up): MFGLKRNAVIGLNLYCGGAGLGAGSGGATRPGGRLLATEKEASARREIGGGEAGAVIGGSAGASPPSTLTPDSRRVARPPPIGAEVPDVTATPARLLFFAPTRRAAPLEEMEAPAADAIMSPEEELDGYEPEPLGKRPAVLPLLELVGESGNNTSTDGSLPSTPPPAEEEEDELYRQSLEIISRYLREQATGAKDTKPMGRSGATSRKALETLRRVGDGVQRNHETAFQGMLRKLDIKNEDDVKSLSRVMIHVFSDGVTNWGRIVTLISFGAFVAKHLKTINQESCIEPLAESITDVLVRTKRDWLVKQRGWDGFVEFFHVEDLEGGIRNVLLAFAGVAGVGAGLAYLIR
Hck Nef HTS = human Hck-Nef kinase inhibition; P08631; Recombinant Hck-YEEI plus Nef, Z-Lyte FRET kinase assay; inhibition, % at 20 µM; 0.68% of 220,000 active; AID 463187;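 active means Hck-Nef kinase inhibition above about 50%, limit read from the data; inactive means inhibition below that limit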;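 further: 0% = DMSO with Hck plus Nef and 100% = Hck alone without Nef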
Mcl-1 Bim block = disrupts Bim peptide binding to human Mcl-1; Q07820; Bead-based flow cytometry, Bim peptide-Mcl-1 binding; inhibition, % at 10 µM; 0.1% of 190,000 active; in the data active means inhibition above about 40%;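 further: 0% = no compound tracer wells and 100% = peptide blocker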
Pf gamet viab = inhibitors of late stage P. falciparum gametocyte viability. P. falciparum stage V gametocytes, ATP luminescence, 24 h. inhibition, % at 10.9 µM. 0.065% of 150,000 active;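 active means inhibition above the mean plus 3 SD of compounds within the control limits, set per campaign, cut at about 38% in these data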;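 further: 0% = DMSO wells and 100% = medium only without gametocytes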
14-3-3 Bad PPI = disrupts binding of bovine 14-3-3 zeta to phospho-Bad peptide. P63103. TR-FRET 14-3-3zeta/Dy647-pBad peptide displacement, 1 h. inhibition, % at 21.7 µM. 0.71% of 220,000 active. AID 781;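 active means inhibition above about 70%, limit read from the data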;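 further: 0% = full 14-3-3 plus peptide FRET controls and 100% = background without 14-3-3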
Target sequence (P63103 whole entry, looked up): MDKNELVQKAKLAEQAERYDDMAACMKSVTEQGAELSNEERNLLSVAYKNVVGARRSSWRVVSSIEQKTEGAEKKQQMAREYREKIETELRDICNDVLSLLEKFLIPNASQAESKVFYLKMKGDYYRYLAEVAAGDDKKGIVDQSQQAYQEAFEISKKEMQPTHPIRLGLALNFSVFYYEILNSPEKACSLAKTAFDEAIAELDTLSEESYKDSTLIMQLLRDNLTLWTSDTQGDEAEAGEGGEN
Mcl1 Noxa PPI = Mcl-1/Noxa interaction inhibition; Q07820; TR-FRET Mcl-1/Noxa peptide binding, 2 h; inhibition, % at 21.7 µM; 1.5% of 220,000 active;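 active means compounds that cut the protein-peptide binding signal by more than 50% relative to plate controls in a single-dose test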;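 further: His-tagged Mcl-1 with rhodamine Noxa BH3 peptide and terbium anti-His antibody; 0% = Mcl-1 plus Noxa peptide wells and 100% = peptide-only wells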
The depositor's hits bear a star; . = no result shown; [ ] = dose if it differs, or a comment.

SMILES	Mcl1 Bid PPI	Hck Nef HTS	Mcl-1 Bim block	Pf gamet viab	14-3-3 Bad PPI	Mcl1 Noxa PPI
Cc1cc(C(=O)NCCCN(C)C)c2ccccc2n1	2	16	52*	.	-3	1
CCCCN=C1NN=C(c2cc3ccccc3o2)CS1	-45	4	-1	11	-8	70*
Cc1cc(=O)oc2c(CN3CCN(CCO)CC3)c(O)ccc12	.	.	.	20	.	.
CCOC(=O)c1ccc(N2N=C(C)/C(=C/C=C/c3ccco3)C2=O)cc1	-13	8	0	-22	-7	32
CCC(C)(C)n1nnnc1CN(Cc1ccc(Cl)cc1)Cc1ccco1	57*	1	2	.	-11	36
CC(=O)Nc1sc(NC(=O)c2ccccc2)nc1-c1cccs1	-46	-2	-2	9	-8	17
O=C(N/N=C/c1cccc([N+](=O)[O-])c1)c1cc2c(ccc3ccccc32)o1	82*	12	0	.	69	31
CCOC(=O)NC(c1cccc(Cl)c1)C1CCCCCC1=O (centres undefined)	-2	-2	-9	.	-28	6
O=C(CSc1nc(C2CCCCC2)nc2ccccc12)NCc1ccc2c(c1)OCO2	-13	0	-4	.	0	-5
COc1ccc(-c2csc(Nc3ccccc3)n2)cc1	-16	0	-1	0	-8	83*
CCOc1ccccc1C(=O)Nc1cccc2cccnc12	.	.	.	-37	.	.
Cc1cc(C)c2c(=O)n(CC(=O)Nc3ccc(Cl)cc3)sc2n1	-42	-43	.	2	1	27
CC1=C2C(CCS2(=O)=O)CC2(C1)C(=O)OC(C)(C)OC2=O (centres undefined)	-11	-1	66*	.	-6	24
Cc1ccc(C(=O)N/N=C/c2ccc(-c3ccccc3[N+](=O)[O-])o2)cn1	-30	2	0	-7	5	19
O=C(Nc1ccc([N+](=O)[O-])cc1)Nc1ccc(N2CCOCC2)c2nonc12	48	21	-1	33	18	94*
NC(=NCc1ccc2c(c1)OCO2)NC(=O)c1ccccc1	7	24	-1	25	77*	9
Cc1ccc(C)c(N2CCN(C(=O)c3ccc4nc(-c5ccco5)c(-c5ccco5)nc4c3)CC2)c1	-4	7	2	5	3	0
O=[N+]([O-])c1ccc2[nH]c(O)c(N=NC(=S)Nc3cccnc3)c2c1	26	50	.	5	33	100*
O=C(Nc1ccc(-c2cc3ccccc3oc2=O)c(Cl)c1)c1cccnc1	-12	16	-3	.	59	-92
OC(COCC1COc2ccccc2O1)CN1CCN(c2ccccn2)CC1 (centres undefined)	9	0	-1	.	80*	23
CCCCC1=CC2=CC(=O)C(C)(OC(=O)c3cnc4ccccc4n3)C(=O)C2=CO1 (centres undefined)	-17	65*	.	.	0	62*
O=C1CN(C(=O)COC(=O)CNS(=O)(=O)/C=C/c2ccccc2)c2ccccc2N1	58*	22	-4	25	21	8
CCNS(=O)(=O)c1ccc(NC(=O)c2ccc(Cn3cc(Br)cn3)o2)cc1	2	5	-6	.	-2	6
CCOC(=O)c1c(C)oc2cc(Br)c(OC(=O)N3CCOCC3)cc12	92*	1	-1	.	4	-2
COc1cc(OC)cc(-c2cc(N)n(S(=O)(=O)c3cccc4nsnc34)n2)c1	-11	28	.	-67	-2	-8
SMILES	Mcl1 Bid PPI	Hck Nef HTS	Mcl-1 Bim block	Pf gamet viab	14-3-3 Bad PPI	Mcl1 Noxa PPI
COc1cc2c(cc1OC)C(C(=O)N1CCCCC1)C(c1ccccc1F)N(C)C2=O (centres undefined)	-4	-9	-2	.	28	21
O=C(c1ccccc1)c1ccc2nc(-c3ccco3)c(-c3ccco3)nc2c1	17	58*	18	14	15	99*
C=CCSc1nc2c(cc1C#N)CCC2	18	1	0	8	90*[fluorescence artefact?]	27
COC(=O)c1ccc(CSc2nnnn2-c2ccc(C)cc2C)o1	-3	2	-1	-1	-1	-7
O=C(Cc1cccs1)Nc1ccc(S(=O)(=O)N2CCCCC2)cc1	24	3	-2	-19	1	66*
COc1cc(/C=C2\SC(=Nc3ccc(O)cc3)NC2=O)cc(OC)c1OC	-3	16	.	8	-1	10
O=C(O)c1ccccc1-c1ccc(/C=c2\sc3nc4cc(Br)cnc4n3c2=O)o1	78*	3	-2	.	36	91*
COc1ccc(CCNC(=O)CCC(=O)Nc2ccc3nc(N4CCN(C)CC4)cc(C)c3c2)cc1OC	-10	8	0	-28	-9	18
CCN(CC)C(=O)CC(c1cc(OC)c(OC)c(OC)c1)c1c(OC)cc(OC)c2c(-c3ccccc3)cc(=O)oc12 (centres undefined)	-93	30	.	.	62	96*
CCN(CC)S(=O)(=O)c1cccc(C(=O)N/N=C/c2ccc(O)c(O)c2O)c1	-81	0	44*	.	-10	95*
CC1CCCC(=C\c2ccccc2)/C1=N/O (centres undefined)	-9	5	0	-11	-8	1
COc1cc(/C=C2/C(=O)NN(c3cccc(F)c3)C2=O)ccc1OC(=O)c1ccco1	-38	7	-3	-15	-5	33
CC1CCCN(C(=O)CSc2nnc(-c3cccnc3)n2C2CCCCC2)C1 (centres undefined)	8	1	0	-1	5	8
CC(Oc1ccc2ccc(=O)oc2c1)C(=O)c1ccccc1 (centres undefined)	52*	4	-6	3	33	-4
Cc1cc(-c2cc(-c3ccc(Cl)cc3)nc(N)c2C#N)co1	41	34	-3	13	21	67*
Cc1cc(C(=O)OCC(=O)Nc2sc3c(c2C#N)CCC(C)C3)c2ccccc2n1 (centres undefined)	38	5	0	.	-10	93*
Cn1cccc1CNC1CCCCC1	-28	6	-4	-5	-6	-4
CCC(=O)Nc1ccccc1C(=O)OCC(=O)c1cccc2ccccc12	4	2	-1	-3	85*[fluorescence artefact?]	-3
CC(=O)c1ccc(NC(=S)NNC(=O)c2ccncc2)cc1	92*	0	-6	-2	-4	17
S=c1[nH]nc(-c2ccco2)n1/N=C/C=C/c1ccco1	-39	2	-1	-11	-5	42
Cc1cccc(CCN(CC(=O)NC(C)(C)C)C(=O)c2csnn2)c1	-19	21	-2	-28	4	18
NCC(c1ccccc1)c1c[nH]c2ccccc12 (centres undefined)	-34	-13	47*	0	-10	7
COc1ccc(C(=O)n2nc(C)c(Br)c2C)cc1	16	1	-4	-4	13	85*
NC(=O)COc1ccc(-n2cnnn2)cc1	-32	19	0	.	8	42
COc1ccccc1CNC(=O)Cc1ccc(Br)cc1	3	-21	-1	-8	15	19
